a7 integrin act – qHTS for Activators of Integrin-Mediated Alleviation for Muscular Dystrophy; AID 624291, 2012; alpha7betagal myoblasts, beta-gal FDG fluorescence, 48 h; 350,000 compounds, 0.064% hits; Potency, µM (doses to about 38.3 µM), for the others: at the highest dose activation, hits mostly activators;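 further: potency means the concentration at half of the fitted maximal effect; 100% = response of the positive control SU9516; nearly all actives have a fitted effect of over 60% in size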
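Alpha7betagal+/- myoblasts (passage 13) were plated 16-24 hr, then exposed to compounds (1:260 dilution of DMSO stock) for 48 hours at 37C. After MPER lysis, β-galactosidase reporter activity was read as FDG fluorescence (ex 480/em 540) after 30 minutes.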
ASM inhibitor – Inhibitors of Secretory Acid Sphingomyelinase (S-ASM): qHTS; Potency, µM (doses to about 57.5 µM), without a hit: at the highest dose activity change, negative = inhibition, usual class: inhibitors; placental ASM, HMU-PC fluorogenic substrate, 60 min; Sphingomyelin phosphodiesterase (Homo sapiens), P17405; 340,000 compounds, 0.006% hits; further: potency means the concentration at half of the fitted maximal effect
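HMU-PC0 cleavage (9 uM final) by human placental ASM, 60 min at 37 °C following 10 min compound exposure at RT; stopped at pH 10, fluorescence Ex 386/Em 447 nm.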
gsp agonist – qHTS for Agonist of gsp, the Etiologic Mutation Responsible for Fibrous Dysplasia/McCune-Albright Syndrome: qHTS. gsp mutant cells, cAMP HTRF, 30 min. Potency, µM (doses to about 76.9 µM), for the others: at the highest dose activation (cAMP increase), most hits filed as activators. 340,000 compounds, 0.13% hits; active means well fitted activation curve with a large enough effect; inconclusive means small, poorly fitted or top-dose-only effect, or another doubt; inactive means no such curve, though single readings can be large or run the other way; cell line not stated here;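 further: phosphodiesterase inhibitor Ro 20-1724 added with compounds to block cAMP breakdown; potency means the concentration at half of the fitted maximal effect; nearly all actives have a fitted effect of over 60% in size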
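Cells in DMEM/10% FBS with G418 were pretreated with compounds in DMSO plus […] (300 uM stock) for 30 min at 37C. cAMP was measured by HTRF (cAMP-d2 plus anti-cAMP antibody-K) after 30 min at room temperature.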
RXFP1 antagonist – qHTS Assay for Antagonists of the Relaxin Receptor RXFP1; HEK293-RXFP1, relaxin-stimulated cAMP HTRF, 30 min; hits give low values; Relaxin receptor 1 (Homo sapiens), Q9HBX9; 350,000 compounds, 0.59% hits; activity change, negative = inhibition, % at 57.5 µM;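 active means activity change of -60% or lower, but not beyond a set lower limit; inconclusive means change between -60% and -40%, or beyond the set limit; inactive means change above -40%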; further: on the % scale 0 is the no-effect control and ±100 the full control effect
Target sequence (Q9HBX9 whole entry, looked up): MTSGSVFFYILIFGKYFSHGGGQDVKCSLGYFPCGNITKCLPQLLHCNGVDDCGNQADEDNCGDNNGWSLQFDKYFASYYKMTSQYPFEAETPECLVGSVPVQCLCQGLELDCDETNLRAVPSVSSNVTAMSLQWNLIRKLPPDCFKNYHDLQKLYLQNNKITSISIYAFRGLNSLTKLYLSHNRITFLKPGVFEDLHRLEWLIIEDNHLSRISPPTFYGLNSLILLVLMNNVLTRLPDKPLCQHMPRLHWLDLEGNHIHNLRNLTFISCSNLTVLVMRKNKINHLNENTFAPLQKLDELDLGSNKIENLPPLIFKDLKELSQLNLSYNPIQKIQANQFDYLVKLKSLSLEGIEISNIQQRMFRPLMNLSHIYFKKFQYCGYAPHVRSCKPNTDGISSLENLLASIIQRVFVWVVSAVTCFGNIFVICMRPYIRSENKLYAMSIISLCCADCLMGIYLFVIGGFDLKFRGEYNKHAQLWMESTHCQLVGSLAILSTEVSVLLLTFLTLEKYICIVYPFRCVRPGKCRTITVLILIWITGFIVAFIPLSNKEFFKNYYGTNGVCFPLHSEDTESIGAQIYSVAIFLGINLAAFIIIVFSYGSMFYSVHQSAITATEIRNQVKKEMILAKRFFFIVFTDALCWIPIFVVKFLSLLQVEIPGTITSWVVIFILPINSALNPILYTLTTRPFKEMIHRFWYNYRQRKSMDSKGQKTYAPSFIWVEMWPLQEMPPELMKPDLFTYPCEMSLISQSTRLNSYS
RXFP1 agonist – qHTS Assay for Agonists of the Relaxin Receptor RXFP1; HEK293T-RXFP1 cAMP TR-FRET, 30 min; response scale: percent of porcine relaxin response, buffer zero; Potency, µM (doses to about 57.5 µM), inactives show at the top dose activation, hits mostly activators; 370,000 compounds, 0.3% hits; further: potency means the concentration at half of the fitted maximal effect; on the % scale 0 is the no-effect control and ±100 the full control effect; nearly all actives have a fitted effect of over 60% in size
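Agonist response is measured as cAMP accumulation in an RXFP1-transfected HEK293T line under PDE4 inhibition. Values are scaled between buffer-only and 29 nM porcine relaxin, and EC50s come from standard Hill equation fits.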
gsp antag – qHTS for Antagonists of gsp, the Etiologic Mutation Responsible for Fibrous Dysplasia/McCune-Albright Syndrome: qHTS; gsp-mutant cells, cAMP HTRF, 30 min; Potency, µM (series often up to 76.9 µM), inactives show at the top dose activity change, negative = inhibition, hits mostly inhibitors; 340,000 compounds, 0.4% hits; calls by dose curve; cell line not stated here;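 further: intracellular cAMP measured with PDE inhibitor Ro 20-1724 present during compound exposure; potency means the concentration at half of the fitted maximal effect; on the % scale 0 is the no-effect control and ±100 the full control effect; nearly all actives have a fitted effect of over 65% in size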
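G418-selected cells were plated in DMEM/10% FBS for 16-24 h at 37C, then treated with compounds plus the PDE inhibitor […] (300 uM solution added) for 30 min at 37C. Intracellular cAMP was measured by HTRF after 30 min lysis at room temperature.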
Numbers without * were called inactive; ? = inconclusive; · = not tested or not shown; [ ] = remark or other dose. Sampled rows, rich in hits. Any-hit rate of the full collection: about 1.1%. Unless noted, the call rests on the fitted dose curve; in most records, active means well fitted curve in the direction sought with a large enough effect; inconclusive means small, poorly fitted or top-dose-only effect, or another doubt; inactive means no such curve, though single readings can be large; an effect the other way counts as inactive or inconclusive.

SMILES	a7 integrin act	ASM inhibitor	gsp agonist	RXFP1 antagonist	RXFP1 agonist	gsp antag
COC(=O)c1ccc(C#Cc2ccccc2)o1	12.5%	2.3%	24.6%	-20.0	3.5%	-1.9%
O=C(/C=C/c1ccc(Cl)cc1Cl)NCCSc1ccccc1	-7.9%	-6.4%	?	-18.5	-0.4%	44.7µM*
CC(=O)Oc1ccc(C(=O)Nc2ccccc2NC(=O)c2ccc(OC(C)=O)cc2)cc1	-2.5%	-1.0%	-2.4%	6.4	-3.5%	25.1µM*
CC(C)(C)c1ccc(OCC(=O)N(Cc2ccco2)Cc2ccccc2F)cc1	·	·	·	-94.9*	-3.9%	·
Cc1cc(C)c(OCCCCNCc2ccccc2)c(Cl)c1	-67.9%	-2.1%	?	-106.6*	0.6%	6.4%
COc1cccc(-c2cc3c(=O)n(-c4ccccc4)c(=S)[nH]c3s2)c1	20.4%	13.1%	11.2µM*	-3.0	?	18.9%
Cc1cc(/C=C2\SC(=S)N(C)C2=O)c(C)n1-c1ccccc1O	-55.0%	?	25.7%	-33.8	·	35.5µM*
O=C(CCCCCn1c(=S)[nH]c2ccccc2c1=O)NCc1ccc2c(c1)OCO2	-5.1%	1.6%	-14.8%	-62.1*	-3.7%	9.5%
FC(F)(F)c1nc(=S)c2ccccc2[nH]1	?	-8.4%	2.24µM*	8.5	0.3%	25.1%
CC(=O)c1ccccc1OCC(O)CN1CCN(CCN2C(=O)c3cccc4cccc(c34)C2=O)CC1 (centres undefined)	-49.4%	-1.1%	-15.7%[15.4 µM]	-23.0	0.0%	31.6µM*
COc1cc(C2CC(=O)Oc3cc(C)c(Br)c(C)c32)cc(OC)c1OC (centres undefined)	-0.8%	?	·	·	·	-3.5%
Cc1cc(C)nc(NS(=O)(=O)c2ccc(NC(=O)CSc3nc(-c4ccccc4)c(C#N)c(=O)[nH]3)cc2)n1	3.9%	18.8%	?	19.1	17.8µM*	28.1%
Cc1cc(NC(=O)CSc2nc(CCC3CCCC3)nc3ccccc23)no1	-54.3%	-2.5%	9.6%	3.5	7.6%	8.3%
Cc1ccc(O)c(N=CC2=C(O)c3ccccc3C2=O)c1	0.0%	?	?	17.8	28.2µM*	8.2%
CCN(CC)S(=O)(=O)c1ccc(C(=O)NCc2n[nH]c(=S)n2-c2ccc(Cl)c(Cl)c2)cc1	13.7%	-6.6%	11.2%[15.4 µM]	-63.6*	0.8%	-13.5%
CCc1nnc(NC(=O)CSc2nc(C3CCCCC3)nc3ccccc23)s1	-16.8%	-0.2%	?	2.9	?	2.4%
CCOC(=O)C(C)Sc1nc(-c2ccco2)cc(C(F)(F)F)c1C#N (centres undefined)	-5.9%	340.2%	-19.5%	-18.9	1.0%	35.5µM*
CC(C)(CO)NCc1ccccc1OCC(=O)Nc1ccccc1	-4.1%	1.8%	7.5%	-7.3	1.5%	8.0%
CCc1nc(Nc2ccc(N3CCN(C(C)=O)CC3)cc2)c2oc3ccccc3c2n1	9.3%	-6.5%	25.2%	-7.4	-3.7%	-3.7%
O=C(Nc1ccc(OC(F)(F)F)cc1)Nc1cccc([N+](=O)[O-])c1	-66.9%	-5.6%	9.6%	-74.5*	-1.0%	?
COc1cc(NC(=O)c2cc3ccccc3cc2O)c(OC)cc1Cl	-74.0%	13.7%	?	-19.7	5.3%	20µM*
COc1ccccc1NC(=O)COC(=O)c1c(C)nn(-c2ccccc2)c1C	32.5%	-1.3%	0.1%	-12.8	0.1%	31.6µM*
CC1=C(C(=O)Nc2ccccc2)C(c2ccc(Cl)cc2)n2c(s/c(=C/c3cccc(OCC(=O)O)c3)c2=O)=N1 (centres undefined)	7.6%	25.1µM*	14.4%	-6.0	1.6%	-20.0%
COc1ccc(-n2c(=S)[nH]c3cc(C(=O)NCc4ccccc4)ccc3c2=O)c(OC)c1	-1.2%	-2.3%	9.1%[15.4 µM]	-16.6	2.5%	20µM*
Fc1ccc(-c2cc(-c3ccccc3)c3c(n2)-c2cc(F)ccc2OC3)cc1	·	·	·	·	8.5%	·
SMILES	a7 integrin act	ASM inhibitor	gsp agonist	RXFP1 antagonist	RXFP1 agonist	gsp antag
O=C(c1cc(COc2ccc3ncccc3c2)on1)N1CCC(O)CC1	-48.5%	-0.8%	1.8%[15.4 µM]	-11.2	1.3%	-7.9%
O=C(Nc1cccc(NC(=O)c2cccs2)c1)c1ccc(Br)cc1	?	-19.9%	-29.5%	-70.7*	2.7%	-21.4%
Cc1noc(C)c1C(=O)N1CCCC(C(=O)c2ccc(Cl)cc2)C1 (centres undefined)	4.9%	-1.7%	-25.1%[15.4 µM]	-13.5	1.1%	13.6%
CCc1nnc(NC(=O)CSc2nnc(-c3cc4ccccc4cc3O)n2CC)s1	-21.2%	0.7%	3.6%	-19.8	-0.2%	28.2µM*
O=C(NCc1ccccc1)c1ccc(CSc2nc3cccnc3n2Cc2cccc(F)c2)cc1	·	·	·	-6.9	4.4%	·
Cc1nn(-c2ccccc2)c(C)c1NC(=O)COc1ccc(Br)cc1Cl	-10.5%	4.2%	-1.6%[15.4 µM]	?	-0.2%	35.5µM*
COCC(C)NC(=O)CSc1nnc(-c2cccc(S(=O)(=O)N3CCCCC3)c2)o1 (centres undefined)	6.8%	1.1%	10.0%[15.4 µM]	-3.0	1.4%	11.2µM*
CCn1c(=NC(=O)CS(=O)(=O)c2ccc(C)cc2)sc2cccc(OC)c21	-38.2%	-0.4%	4.5%	-18.8	2.8%	35.5µM*
COc1cccc(C(=O)C2CCCN(C(=O)CCc3scnc3C)C2)c1 (centres undefined)	-4.6%	-5.7%	12.2%[15.4 µM]	-1.5	-0.7%	-7.3%
CN(C)CCOCCOc1ccc(Cl)cc1C(C)(C)C	-74.0%	-2.0%	-35.2%[15.4 µM]	?	-0.9%	0.1%
O=[N+]([O-])c1ccc(N/N=C/c2sc(N3CCOCC3)nc2-c2ccccc2)c(S(=O)(=O)Nc2ccccc2Cl)c1	-41.7%	?	-106.6%	-7.1	-0.7%	3.98µM*
COc1ccc(CCN2C(=O)CSC2=Nc2ccc(C(C)C)cc2)cc1OC	-54.1%	-13.6%	-7.6%[15.4 µM]	-33.2	3.2%	28.2µM*
CCCCN(Cc1ccccc1)C(=O)CN(C)S(=O)(=O)c1ccc2c(c1)c(=O)n(C)c(=O)n2C	·	·	·	·	1.0%	·
CCN(c1ccccc1)S(=O)(=O)c1nnc(NC(=O)COc2ccc(OC)cc2)s1	·	·	·	-7.9	-3.1%	·
O=C1C=CC(=O)c2c(O)c(N3CCN(CCO)CC3)c(Cl)c(O)c21	-54.9%	0.4%	27.6%	?	·	?
COc1ccc(CN2CCN(C(c3ccc(F)cc3)c3ccc(F)cc3)CC2)c(OC)c1OC	·	-4.5%	·	-105.7*	·	?
COc1ccc(CC(=O)Oc2ccccc2C)cc1	-6.0%	0.7%	-32.6%	-1.4	2.7%	-6.3%

Screening data as filed in PubChem BioAssay.
